Source: PubChem
A selection: hits, their analogues and other compounds. The true share with any hit is near 1.3%.
GALK inhibitor: inhibitors of human galactokinase; P51570; Purified GALK, Kinase-Glo residual ATP luminescence; Potency, µM (series often up to 57.5 µM), without a hit: top-dose activity change, negative = inhibition, actives largely listed as inhibitors; 270,000 compounds, 0.007% hits; AID 1868
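5 nM enzyme, 35 uM ATP, 100 uM galactose, 20 mM HEPES pH8.0, 5 mM MgCl2; 1 h RT; residual ATP by Kinase-Glo Plus luminescence, qHTS format.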
TrxR1 substrate: is turned over as a substrate by rat TrxR1. purified TrxR1 substrate turnover, NADPH consumption readout. Potency, µM (series often up to 114 µM), for the others: top-dose activity change, negative = substrate turnover. 390,000 compounds, 0.01% hits. AID 588456; also: nearly all actives have a fitted effect of over 50% in size
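Rat TrxR1, dispensed at 90 nM, was prereduced with 400 uM NADPH (final) for 5 min at ~22 deg C, then incubated with compound 15 min before 400 uM selenite. A first-read NADPH fluorescence drop versus no-compound background flagged substrates.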
rTrxR1 inhibitor: inhibitors of rat thioredoxin reductase 1 | O89049 | recombinant rTrxR1, NADPH fluorescence consumption, selenite substrate | Potency, µM (doses to about 114 µM), for inactives: top-dose activity change, negative = inhibition, hits mostly inhibitors | 390,000 compounds, 1% hits | AID 588453; also: nearly all actives have a fitted effect of over 65% in size
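Rat TrxR1 (90 nM in the dispensed reagent) was pre-reduced with 400 uM NADPH for 5 min at room temperature, then incubated with compound for 15 min. After 400 uM selenite was added, NADPH fluorescence (Ex 340/Em 450 nm) was followed for 8 min.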
Apoferritin bind: binds horse apoferritin like a general anesthetic; 350,000 compounds, 0.074% hits; apoferritin/1-aminoanthracene competitive binding, fluorescence; Potency, µM (doses to about 77.5 µM), inactives show top-dose activity change, negative = displacement, hits mostly inhibitors; AID 485281; P02791; also: nearly all actives have a fitted effect of over 20% in size
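In PBS, apoferritin at 10 uM is loaded with 1-AMA from a 50% saturated solution. After 10 min of compound exposure at ambient temperature, reduced 535 nm fluorescence indicates probe displacement.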
IDH1 R132H inh: human IDH1 R132H inhibition; O75874; IDH1-R132H enzyme, NADPH consumption, diaphorase/resazurin fluorescence; Potency, µM (series often up to 76.6 µM), for the others: at the top dose activity change, negative = inhibition, actives largely listed as inhibitors; 390,000 compounds, 0.093% hits; AID 602179; also: nearly all actives have a fitted effect of over 65% in size
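IDH1-R132H (0.5 ug/mL) preincubated 30 min with compound, then NADPH (0.016 mM) and alpha-KG (2 mM) added; 80 min at RT, pH 7.5. Remaining NADPH coupled via diaphorase/resazurin to fluorescence (540/590 nm); concentration-response curves normalized to no-enzyme control.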
PKM2 activator: increases activity of human pyruvate kinase M2; P14618; purified PKM2, Kinase-Glo ATP luminescence, activation; response scale: 0% is enzyme alone, no compound; Potency, µM (titrated, usually from 57.5 µM), without a hit: at the highest dose activation, actives largely listed as activators; 260,000 compounds, 0.34% hits; AID 1631; also: nearly all actives have a fitted effect of over 55% in size
Target sequence (P14618 whole entry, looked up): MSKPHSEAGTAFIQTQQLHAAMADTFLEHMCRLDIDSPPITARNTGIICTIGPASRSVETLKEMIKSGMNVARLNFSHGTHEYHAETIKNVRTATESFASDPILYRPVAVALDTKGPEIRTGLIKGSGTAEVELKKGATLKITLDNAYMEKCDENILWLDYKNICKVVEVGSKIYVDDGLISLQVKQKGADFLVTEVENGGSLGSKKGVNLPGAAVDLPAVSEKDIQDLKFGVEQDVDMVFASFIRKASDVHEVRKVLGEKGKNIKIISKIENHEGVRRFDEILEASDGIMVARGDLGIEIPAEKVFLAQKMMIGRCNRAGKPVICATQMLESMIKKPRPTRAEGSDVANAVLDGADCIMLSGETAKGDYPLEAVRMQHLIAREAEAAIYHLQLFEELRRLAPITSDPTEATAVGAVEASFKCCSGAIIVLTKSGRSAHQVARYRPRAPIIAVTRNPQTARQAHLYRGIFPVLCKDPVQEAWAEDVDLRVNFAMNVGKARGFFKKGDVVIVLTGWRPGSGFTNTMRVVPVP
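Purified hPK-M2 (>95% pure) converted ADP (0.1 mM final) to ATP with 0.5 mM PEP in 50 mM imidazole pH7.2, KCl, MgCl2, Tween 20, BSA; 1 h at room temperature. ATP detected by Kinase-Glo luminescence.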
The depositor's hits bear a star; u = inconclusive; x = no result given; [ ] = dose if it differs, or a comment. Calls follow the shape of the dose curve; as a rule, active = well fitted curve in the direction sought with a large enough effect; inconclusive = small, poorly fitted or top-dose-only effect, or another doubt; inactive = no such curve, though single readings can be large; an effect the other way counts as inactive or inconclusive. % is scaled to controls: 0 for no effect and ±100 for the full control effect; potency is read from the fitted curve at half-maximal effect.

SMILES	GALK inhibitor	TrxR1 substrate	rTrxR1 inhibitor	Apoferritin bind	IDH1 R132H inh	PKM2 activator
COc1ccc(C)c2sc(N(Cc3cccnc3)C(=O)CCc3ccccc3)nc12	x	1.0%[57.1 µM]	18.6%[57.1 µM]	5.5%	-14.5%	x
COc1cccc(CSc2nc3n(n2)C(c2ccccc2C)C(C(=O)Nc2ccccc2OC)=C(C)N3)c1 (configuration not stated)	x	-12.0%[57.1 µM]	-3.6%[57.1 µM]	-11.8%	31.2%	x
COCCCNc1nc(NCc2ccc(C)cc2)c2cnn(C)c2n1	x	6.0%[57.1 µM]	5.5%[57.1 µM]	0.9%	x	x
COCCN1C(=O)/C(=C/c2ccc(Oc3ccc([N+](=O)[O-])cn3)c(OC)c2)SC1=Nc1ccccc1	-0.1%	2.4%	19.2%	-2.5%	11.2%	-1.5%
CCCCc1ccc(NC(=O)COc2cccc3c(=O)n(C)ccc23)cc1	x	4.8%[57.1 µM]	14.3%[57.1 µM]	u	11.1%	x
C=C1C(=O)C2=CC1CCC(=O)C1(C)CCC(OC(C)=O)C(C)(C)C1CC2O (configuration not stated)	x	1.3%	50.1µM*	x	0.5%	x
COc1ccc(OC)c2sc(N(CCCN(C)C)C(=O)CCS(=O)(=O)c3ccccc3)nc12	x	-1.6%	2.82µM*	x	-2.8%	x
c1coc(-c2nc3cc4ccccc4cc3nc2-c2ccco2)c1	x	-6.3%	4.47µM*	x	x	x
O=S(=O)(c1ccc2ccccc2c1)n1nc(-c2ccco2)nc1NCc1cccc(Cl)c1	x	-0.2%	21.8%	5.4%	5.8%	x
Cc1ccc(C(=O)CC(C(=O)O)n2cnc([N+](=O)[O-])n2)cc1 (configuration not stated)	2.1%	-6.7%	31.6µM*	-3.1%	-4.5%	-5.7%
CC1CN(N=Cc2ccc([N+](=O)[O-])o2)C(=N)O1 (configuration not stated)	x	-11.9%	35.5µM*	x	10.9%	x
COc1ccc2[nH]c(C)c(C(=O)CN3CCN(C(=O)c4ccco4)CC3)c2c1	2.5%	-2.9%	28.2µM*	-3.9%	0.0%	8.3%
CC(C)Cc1nc(N2CCN(C(=O)c3ccco3)CC2)c(C#N)c2c1CCC2	0.5%	27.3%	u	-19.8%	-17.1%	22.4µM*
CN(C)c1ccc(/C=C/c2ccnc3ccccc23)c(N)c1	x	4.6%	14.4%	x	x	x
Cc1cc(C)cc(C(=O)N2CCCCCC2)c1	2.1%	6.9%	16.4%	12.6µM*	4.1%	6.4%
CCC(CC)=NNc1ccc(S(N)(=O)=O)cc1[N+](=O)[O-]	-0.1%	3.4%[57.1 µM]	25.6%[57.1 µM]	-4.0%	-1.9%	17.8µM*
NS(=O)(=O)c1ccc(NC(=S)Nc2ccn(Cc3cccc4ccccc34)n2)cc1	-1.6%	-0.8%[57.1 µM]	12.6µM*	-6.7%	-1.7%	6.2%
O=[N+]([O-])c1ccc2c(c1)C=CC2	x	1.7%	12.6µM*	x	x	x
COc1cc(Cl)c(C)cc1NC(=O)Cn1cc(S(=O)(=O)N2CCC(C)CC2)c2ccccc2c1=O	x	-13.8%	0.1%	-2.9%	3.5%	x
COc1ccc(C2c3c(-c4c(C)cc(C)cc4O)n[nH]c3C(=O)N2Cc2ccco2)cc1 (configuration not stated)	x	0.2%	-2.7%	u	x	x
Cc1ccc(S(=O)(=O)c2nnn3c2nc(NCc2ccccc2)c2sccc23)cc1	x	21.9%	50.6%	-15.4%	-6.1%	x
COc1ccccc1N(O)C1CC(=O)N(c2ccc(F)cc2)C1=O (configuration not stated)	0.4%	0.3%	0.891µM*	4.3%	16.8%	-6.1%
O=C(NC1CCCC1)c1cnn2c1NC(=C1CC1)C=C2C(F)F	x	4.4%	9.0%	x	x	x
CCOc1ccccc1NC(=O)CN1C(=O)COc2ccc(S(=O)(=O)NC3CCCC3)cc21	x	-5.6%	11.1%	0.1%	-1.0%	x
CCN(CC)CCN(C(=O)CCOc1ccccc1)c1nc2c(F)cc(F)cc2s1	-2.6%	2.1%	11.2µM*	-5.3%	3.5%	-2.6%
SMILES	GALK inhibitor	TrxR1 substrate	rTrxR1 inhibitor	Apoferritin bind	IDH1 R132H inh	PKM2 activator
O=C(CCNc1cccc(F)c1)c1cccc([N+](=O)[O-])c1	-1.2%	-3.0%[57.1 µM]	6.31µM*	u	1.7%	1.1%
COc1ccc(C(=O)Nc2cc(C(=O)c3ccccc3)c(C)oc2=O)cc1	-3.3%	-3.1%	11.2µM*	u	1.3%	u
N=c1c(S(=O)(=O)c2ccc(Cl)cc2)cc2c(=O)n3ccccc3nc2n1CC1CCCO1 (configuration not stated)	5.6%	-8.4%	-11.9%	5.1%	4.2%	x
CC(C)CC(=O)Nc1ccc(Nc2ccccc2)cc1	-4.2%	13.6%[57.1 µM]	15.2%	u	6.6%	-10.4%
Cc1oc(=O)c(NC(=O)c2cccc(Cl)c2)cc1C(=O)c1ccccc1	-2.5%	3.0%	35.5µM*	-22.5%	-0.2%	7.08µM*
COc1cc(Cl)c(S(=O)(=O)N2CCCC2)cc1Cl	8.2%	0.8%	26.0%	-4.0%	3.8%	9.9%
Nc1c(C(=O)Nc2ccccc2)sc2nc(-c3cccnc3)ccc12	-1.9%	x	x	-12.1%	x	11.2µM*
Cc1cc(C(=O)CCl)c(C)n1-c1c(C)n(C)n(-c2ccccc2)c1=O	-1.6%	-1.3%[57.1 µM]	8.91µM*	-4.2%	-19.8%	5.2%
CC1(C(=O)NC2CCCCC2)Cc2ccccc2C(=O)N1Cc1ccccc1Cl (configuration not stated)	x	43.1%	85.1%	-9.2%	x	x
